# Data as given in PubChem BioAssay AID2530 (National Center for Advancing Translational Sciences (NCATS), 2010).
# Records with an inconclusive call do not appear. Entries that show only a call come without a potency. Activity calls are given as the source filed them. Calls follow the shape of the dose curve; as a rule, active = well fitted inhibition curve with a large enough effect; inconclusive = small, poorly fitted or top-dose-only effect; inactive = flat fitted curve, though single readings scatter.
# Molecular target: Luciferin 4-monooxygenase (Photuris pensylvanica) (UniProt Q27757)
# Assay: Secondary Assay for Luciferase (Kinase-Glo TM) Inhibition Counterscreen
# Conditions: Kinase-Glo luciferase enzyme, luminescence; series mostly up to 58.1 µM
# Procedure, shortened: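 Kinase-Glo firefly-type luciferase with 10 uM ATP in 50 mM imidazole pH 7.2, 50 mM KCl, 7 mM MgCl2, 0.01% Tween 20, 0.05% BSA. Luminescence read after 8 min at ambient temperature, normalized to DMSO and 40 uM SIB 1757, then Hill-fitted.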
# Potency is read from the fitted curve at half-maximal effect.
row,SMILES,Potency
1,Cc1ccc(NS(=O)(=O)c2cccc(F)c2)cc1C,inactive
2,COc1cc(/C=N/N2C(C)CCCC2C)cc(OC)c1O (centres undefined),inactive
3,O=S1(=O)N=C(Oc2ccc(Cl)cc2)c2ccccc21,inactive
4,Cc1ccc(NS(=O)(=O)c2cc3c(cc2Br)NC(=O)CO3)cc1C,inactive
5,O=C1c2ccccc2C(=O)N1c1cccc2ncccc12,inactive
6,Brc1ccc(N=Nc2ccc3ccccc3n2)cc1,7.3 µM (active)
7,Cc1ccc(NS(=O)(=O)c2cc3c(cc2-c2ccccc2)NC(=O)CO3)cc1C,inactive
8,CN(C)c1cccc(S(=O)(=O)N2CCN(S(=O)(=O)c3ccc4c(c3)OCCO4)CC2)c1,inactive
9,Cc1ccc(NS(=O)(=O)c2ccc3c(c2)oc(=O)n3C)cc1C,inactive
10,O=C1c2ccccc2C(=O)N1c1ccc2ncccc2c1,inactive
11,CC(C)CN=Cc1c(O)c([N+](=O)[O-])cc2oc3c(c12)CCCC3,inactive
12,COc1cccc(N2C(=O)c3ccccc3C2=O)n1,inactive
13,O=S1(=O)N=C(Oc2ccccc2Cl)c2ccccc21,inactive
14,Cc1ccc(-c2nc3cnccn3c2Nc2ccc(C(C)C)cc2)o1,inactive
15,c1ccc2nc(-c3nc4ccccc4[nH]3)ccc2c1,5.8 µM (active)
16,Cc1ccc(C)c(OC2=NS(=O)(=O)c3ccccc32)c1,inactive
17,COc1cccc(OC2=NS(=O)(=O)c3ccccc32)c1,inactive
18,CN1CCc2cccc3c2C1Cc1ccc(O)c(O)c1-3 (centres undefined),inactive
19,O=C1c2ccccc2C(=O)N1c1cccc(=O)[nH]1,inactive
20,Cc1ccc(NS(=O)(=O)c2cc3c(cc2Cl)CCC(=O)N3)cc1C,inactive

row,SMILES,Potency
1,COc1cccc(N2C(=O)c3ccccc3C2=O)c1,inactive
2,CCOC(=O)Cc1csc(NC(=S)NC(=O)c2ccc([N+](=O)[O-])cc2)n1,inactive
3,O=C1CCc2cc(S(=O)(=O)Nc3cccc(F)c3)ccc2N1,inactive
4,Cc1ccc(NS(=O)(=O)c2cc3c(cc2-c2ccsc2)NC(=O)CO3)cc1C,inactive
5,Oc1ccc(C23CC4CC(CC(C4)C2)C3)cc1O,inactive
6,Cc1ccc(NS(=O)(=O)c2ccc3[nH]c(=O)[nH]c3c2)cc1C,inactive
7,COc1ccc(-c2nc(-c3ccccn3)no2)cc1,2.91 µM (active)
8,O=C1c2ccccc2C(=O)N1Cc1ccccc1,inactive
9,Cc1ccc(NS(=O)(=O)c2cc3c(cc2Cl)NC(=O)CO3)cc1C,inactive
10,COc1ccccc1N1C(=O)c2ccccc2C1=O,inactive
11,Cc1ccc(NS(=O)(=O)c2cc3c(cc2N(C)C)NC(=O)CC3)cc1C,inactive
12,Cc1ccc(N2C(=O)c3ccccc3C2=O)c(C)c1,inactive
13,COc1ccc(-c2cc3nc(C)n(N)c(=O)c3s2)cc1,2.31 µM (active)
14,Cc1cccc(OC2=NS(=O)(=O)c3ccccc32)c1,inactive
15,Cc1ccc(S(=O)(=O)/N=C2/C=C(Sc3ncn[nH]3)C(=O)c3ccccc32)c(C)c1,inactive
16,O=C1c2ccccc2C(=O)N1c1noc2ccccc12,inactive
17,O=C1CCc2cc(S(=O)(=O)Nc3ccccc3Cl)ccc2N1,inactive
18,CC(=O)N(C1=C(Cl)C(=O)c2ccccc2C1=O)c1ccc(C(=O)O)cc1,inactive
19,Cc1cc(N2C(=O)c3ccccc3C2=O)no1,inactive
